# Results as given in PubChem BioAssay (NCI).
# This is part of a sample that, as a whole, favours compounds with a hit. Of some 79,000 tested, about 15% had one in any assay. Values without a mark were called inactive. Active and inactive are the calls of the source. Cut-off read from the data, not from the text of the source: active = growth inhibition above about 70%; inactive = the rest.
# Assay: NCI Yeast Anticancer Drug Screen. Data for the rad50 strain (AID 155);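 note: 0% = growth of vehicle-only cultures of the same strain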
# Conditions: S. cerevisiae rad50 strain growth inhibition, active compounds read high
# Method: Growth inhibition of yeast strains with defined genetic alterations is measured as a screen for potential anti-cancer activity. Selected strains with alterations in DNA damage repair or cell cycle control were exposed to compounds and growth inhibition was measured relative to vehicle treated controls. The strain used in this assay is rad50
# [1] = at 5.0 µM (retest, dose inferred, filed as 0.5)
# [2] = at 50.0 µM (retest, dose inferred, filed as 5.0)
SMILES,growth inhibition [1],growth inhibition [2],growth inhibition (at 50.0 µM)
Cc1ccc(C(=Nc2ccccc2)N=P(c2ccccc2)(c2ccccc2)c2ccccc2)cc1,56%,98% (active),90.6% (active)
COc1cccc2c1C(=O)c1c(O)c(COC3CC(N)C(O)C(C)O3)cc(O)c1C2=O (configuration not stated),14%,89% (active),96.7% (active)
COc1ccc(C(=O)Oc2c(Br)cc(Br)cc2Br)cc1,4%,-3%,14.2%
CCCCOc1c(OCCCC)c(=O)c1=O,78% (active),54%,-13.6%
Cc1ccc(/C=C2\CN(C)CC3=C2NC(=S)NC3c2ccc(C)cc2)cc1 (configuration not stated),31%,40%,30.2%
CC1(C)CC([P+](c2ccccc2)(c2ccccc2)c2ccccc2)=NN1,66%,91% (active),76.2% (active)
CCCCC(CCc1ccccc1)(C(=O)O)c1ccccc1 (configuration not stated),88% (active),99% (active),99.4% (active)
Clc1ccc2[nH]c(-c3ccccc3)c(-c3ccccn3)c2c1,81% (active),94% (active),96.2% (active)
Nc1nccc(NCCCCCCNc2ccnc(N)n2)n1,16%,41%,43.2%
CCN(CC)C(=S)N/N=C/c1cc([N+](=O)[O-])ccc1O,-21%,63%,37%
CCN(CC)C(=O)C1(OC(C)=O)CCCCC1,0%,0%,-2.4%
CS(=O)(=O)c1nc(Cl)c(Cl)c(C#N)c1Cl,50%,99% (active),98.3% (active)
CCN(CC)CCOc1ccc(-c2nc3cc(Cl)ccc3s2)cc1,29%,88% (active),75% (active)
CC(=O)c1c2c(cc3c1CC1(C3)Cc3ccc4c(c3C1=O)CCC4)CCC2 (configuration not stated),3%,1%,-0.85%
